# Among all 220,000 compounds or so, about 16,000 (7.3%) were called active. Where a call stands in place of a potency, no number is given. Another 25% or so got no clear call; they are omitted. The call rests on the fitted dose curve; in most records, active means well fitted inhibition curve with a large enough effect (not every such curve was filed as active); inconclusive means small, poorly fitted or top-dose-only effect, or another doubt; inactive means no such curve, though single readings can be large or run the other way. The full list was thinned out, with actives kept by preference.
# Molecular target: Aldehyde dehydrogenase 1A1 (Homo sapiens) (UniProt P00352)
# Sequence (P00352 whole entry, looked up): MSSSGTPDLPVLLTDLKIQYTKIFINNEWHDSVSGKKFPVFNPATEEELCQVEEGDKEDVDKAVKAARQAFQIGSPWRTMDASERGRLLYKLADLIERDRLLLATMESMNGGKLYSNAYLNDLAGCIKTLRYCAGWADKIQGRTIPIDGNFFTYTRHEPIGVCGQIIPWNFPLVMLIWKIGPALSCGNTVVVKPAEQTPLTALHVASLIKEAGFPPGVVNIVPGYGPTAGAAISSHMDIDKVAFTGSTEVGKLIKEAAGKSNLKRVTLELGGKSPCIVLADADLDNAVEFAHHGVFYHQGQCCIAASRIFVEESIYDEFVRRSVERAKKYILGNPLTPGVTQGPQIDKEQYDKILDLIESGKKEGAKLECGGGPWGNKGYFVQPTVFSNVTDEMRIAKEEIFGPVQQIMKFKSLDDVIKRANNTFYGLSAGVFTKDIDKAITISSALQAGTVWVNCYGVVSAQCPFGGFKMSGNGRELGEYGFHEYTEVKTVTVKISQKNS
# Experiment: qHTS Assay for Inhibitors of Aldehyde Dehydrogenase 1 (ALDH1A1)
# Details: Purified ALDH1A1, NADH fluorescence, propionaldehyde substrate; series mostly up to 75.3 µM
# Potency means the concentration at half of the fitted maximal effect.
SMILES,"activity, negative = inhibition",Potency
Cc1cc(C)c(OCCN2CC(C)OC(C)C2)c(Br)c1 (configuration not stated),,inactive
O=C(Nc1cccc2ncccc12)C(Cl)(Cl)Cl,,inactive
CCCn1nnc2sc3c(c2c1=O)CCC(C)C3 (configuration not stated),,6.31 µM (active)
CN(C)c1cc[n+](Cc2ccccc2)cc1,,inactive
Cc1ccc(N(NC(=O)C(C)(C)O)C(=O)c2ccccc2)cc1C,,inactive
O=C(NCc1cccnc1)c1cn(-c2ccccc2)nc1-c1cccs1,,3.98 µM (active)
NC(=O)Cc1nc2scc(-c3ccc(Cl)cc3)c2c(=O)[nH]1,,inactive
Cc1ccc(C(=O)CSc2nc3ccccc3c(=O)n2N)o1,,28.2 µM (active)
O=C(CCc1ccccc1)NCCc1cccs1,,inactive
O=C(O)CSc1nccc2ccccc12,,inactive
Cc1ccc(S(=O)(=O)NC2(C(F)(F)F)NC(=O)N(CCc3ccccc3)C2=O)cc1 (configuration not stated),,inactive
CC(C)NC(=S)N1CCN(C(c2ccccc2)c2ccccc2)CC1,,10 µM (active)
Cc1ccc(C2CC2C(=O)NN)cc1 (configuration not stated),,14.1 µM (active)
COC(=O)C1=C(C)Nc2ncnn2C1c1cccnc1 (configuration not stated),,inactive
O=C(c1ccccc1Cl)N(Cc1ccccc1F)N1C(=O)CCCC1=O,,inactive
CCOC(=O)c1sc2nc(SC)nc(-c3ccccc3)c2c1N,,inactive
Cc1[nH]c2c(C(=O)N3CCCC(CCC(=O)NCc4ccccc4F)C3)cccc2c1C (configuration not stated),,inactive
Cc1ccc(S(=O)(=O)N2CCN(CC(=O)N/N=C/c3ccc(Br)s3)CC2)cc1,,inactive
CCOc1ccc(-n2c(SCC(=O)NC3CCS(=O)(=O)C3)nnc2-c2cccnc2)cc1 (configuration not stated),,inactive
CCCCCCCC/C=C\CCCCCCCC(=O)OC[C@H](CO)OC(C)=O,,inactive
CCNC(=S)N1CCN(C(=O)c2ccco2)CC1,,inactive
Oc1ccc(N2CCN(C(=S)NCc3ccccc3)CC2)cc1,,20 µM (active)

SMILES,"activity, negative = inhibition",Potency
CCOC(=O)C1=NO[C@@]2(C=C(Br)C(=O)[C@H]3O[C@H]32)C1,,inactive
COc1cccc2c1OCC1COc3c(c(=O)n(C)c(=O)n3C)C21 (configuration not stated),,inactive
N#C/C(=C/c1cccc([N+](=O)[O-])c1)c1nnc2n1CCCCC2,,20 µM (active)
CC1(C)OC(=O)C(=CNC(CO)C(=O)O)C(=O)O1 (configuration not stated),,inactive
O=C(Nc1ccccc1)N1CCN(C(=O)Nc2ccccc2)CC1,,inactive
CCn1c(CSc2nc(C)cc(C)n2)nnc1SCC(N)=O,,inactive
Cc1nc([N+](=O)[O-])cn1CC(=O)Nc1ccc2c(c1)OCO2,,inactive
Cn1c(=O)c2c(ncn2CC(=O)N/N=C/c2cn[nH]c2-c2ccc(F)cc2)n(C)c1=O,,inactive
CN1CCN(C2=NCCO2)CC1,,inactive
COc1cccc(NC(=O)COC(=O)CCOc2ccccc2OC)c1,,inactive
COc1ccc(C(=O)Nc2cccc(S(C)(=O)=O)c2)cc1,,inactive
CCOc1ccc(/C=N/NC(N)=S)cc1,,inactive
CC(C)N1CCC(N2CCN(Cc3cccnc3)CC2CCO)CC1 (configuration not stated),,inactive
COC(=O)C/C=C/[C@@H](C)[C@H](NC(=O)OCC(Cl)(Cl)Cl)c1ccccc1,,inactive
CC(C)c1nccn1S(=O)(=O)c1cc([N+](=O)[O-])ccc1Cl,,inactive
CN(C)CCSc1nc(N)c2c3c(sc2n1)COC(C)(C)C3,,inactive
Cc1cc(-c2nnc(CCC(=O)NC(c3ccccc3)c3ccccc3)o2)no1,,inactive
COc1ccccc1C(=O)NN1C(=O)C2C3C=CC(O3)C2C1=O (configuration not stated),,20 µM (active)
COc1ccc2c(c1)O[C@@H](c1ccc3c(c1)OCO3)[C@H](OC(=O)NCCc1ccc(OC)c(OC)c1)C2=O,,inactive
OC(COc1cccc(OCC(O)CN2CCCC2)c1)CN1CCCC1 (configuration not stated),,inactive
O=[N+]([O-])c1cc([N+](=O)[O-])c2cccnc2c1O,,25.1 µM (active)
CCN(CC)C(=O)Cn1cc(S(=O)(=O)CC(=O)NCc2ccc3c(c2)OCO3)c2ccccc21,,inactive

SMILES,"activity, negative = inhibition",Potency
Cn1cnc([N+](=O)[O-])c1Nc1ccccc1O,,inactive
CC/C(Cc1ccccc1)=N/NC(=O)CCn1nnc2ccccc21,,inactive
Clc1ncn(CCOc2ccccc2)c1Cl,,inactive
Cc1ccccc1NC(=O)NNC(=O)OC(C)(C)C,,inactive
CC1(C)NC(=O)N(CCOc2cccc(Oc3ccccc3)c2)C1=O,,inactive
CC(C)NC(=O)NC(=O)COC(=O)c1ccc(NC(=O)CC#N)cc1,,inactive
CCC(C)(C)NC(=O)/C=C/c1cc(OC)c(OC)c(S(=O)(=O)N2CCc3ccccc32)c1,,inactive
COc1cccc2c(N/N=C/c3ccco3)cc(C)nc12,,inactive
CCC1SC(CC)C(=O)N(CC(=O)NC2CCCCC2)C1=O (configuration not stated),,inactive
CCc1ccccc1NC(=O)CN(c1ccc(OC)cc1OC)S(=O)(=O)c1ccccc1[N+](=O)[O-],,inactive
COc1ccc2nccc(C(=O)O)c2c1,9.43% [at 20.9 µM] (inactive),
COc1cccc2cc(S(=O)(=O)c3ccc(C)cc3)/c(=N/NS(=O)(=O)c3ccc(C)cc3)oc12,,inactive
Cc1ncc([N+](=O)[O-])n1CCOC(=O)c1ccc(Br)cc1,,inactive
S=C(Nc1ccc(Br)cc1Cl)N1CCC2(CC1)OCCO2,,inactive
O=C(NN1C(=O)C2C3C=CC(O3)C2C1=O)c1ccncc1 (configuration not stated),,17.8 µM (active)
O=C(Nc1cccnc1)c1ccc(Cl)cc1[N+](=O)[O-],,inactive
COCCCNC(NC(=O)c1ccc(OC)cc1)C(Cl)(Cl)Cl (configuration not stated),,inactive
CCc1nnc(NC(=O)CSc2nc(SC)ns2)s1,,inactive
CCOC(=O)c1oc2c(CN3CCN(CCO)CC3)c(O)c(CC)cc2c(=O)c1-c1nc2ccccc2s1,,28.2 µM (active)
CCCCCCCC1(C)NC(=O)N(CC(=O)Nc2cc(C)on2)C1=O (configuration not stated),,inactive
O=C(NCc1ccc2c(c1)OCO2)c1sccc1Br,,inactive
Cc1cccc(NC(=S)Nc2ccc3cn[nH]c3c2)c1,,10 µM (active)

SMILES,"activity, negative = inhibition",Potency
COC(=O)c1cc2n(n1)CCCNC2=O,,inactive
CC(=O)Nc1cccc(-c2nc3ccccc3s2)c1C,,inactive
CCSc1nnc(NC(=O)c2ccc(C)cc2)s1,,inactive
O=C(NCC1CCC(C(=O)O)CC1)OCc1ccccc1 (configuration not stated),,inactive
Cc1cccc(N=Nc2c(C)[nH]n(-c3ccccc3)c2=O)c1,,inactive
CC(C)(C)NC(=O)CN(C(=O)c1csnn1)c1ccccc1-c1ccccc1,,inactive
CCOC(=O)c1[nH]ncc1CN1CCCC(C(=O)c2ccc(OC)cc2C)C1 (configuration not stated),,inactive
COc1ccc(-c2c(C)cc3oc(=O)cc(-c4ccccc4)c3c2C)cc1F,,inactive
CCN1C(=O)N[C@@H](CCc2ccccc2)C(C(=O)OC)=C1C,5.7% [at 13.5 µM] (inactive),
Cc1csc(NC(=O)CSc2ccc(-c3ccc(F)cc3)nn2)n1,,inactive
Cc1onc(-c2ccccc2)c1C(=O)N=C(N)c1ccc(Cl)cc1,,inactive
O=[N+]([O-])c1ccccc1N/N=C1\CCc2ccccc21,,inactive
N#Cc1c(NC(=O)CCCl)sc2c1CCCCC2,,inactive
Cc1cccc(-n2c(C)cc(/C=N/NC(N)=S)c2C)c1,,3.16 µM (active)
Cc1ccc(OCc2n[nH]c(=S)n2-c2ccccc2)cc1,,inactive
CC1=NNC(=O)C1CCC(=O)N/N=C\c1ccc(Cl)c(Cl)c1 (configuration not stated),,inactive
O=C(Nc1ccc(Br)cn1)c1ccc([N+](=O)[O-])cc1Cl,,inactive
CCOC(=O)CN(C)S(=O)(=O)c1ccc(-c2cc(C(=O)OC)sc2C(F)(F)F)cc1,,5.97 µM (active)
CCNC(=O)COc1cc(C)c(Br)c(C)c1,,inactive
CCCC(=O)Nc1ccc2c(c1)nc1n2CCSC1,,25.1 µM (active)
Cn1cnnc1SCC(=O)Nc1ccc(N2CCOCC2)cc1,,inactive
O=C(O)c1ccn(COc2ccc(Br)cc2)n1,,inactive

SMILES,"activity, negative = inhibition",Potency
COc1cccc(C(=O)N2CCCC(CCC(=O)NCc3ccc(F)c(F)c3)C2)c1 (configuration not stated),,inactive
CCn1c(CNC(=O)c2ccco2)nnc1SCC(=O)Nc1cccc(F)c1,,inactive
O=C(O)Cc1csc(-c2cccc(Oc3ccccc3)c2)n1,,inactive
O=C(N/N=C\c1ccc(Br)cc1)c1ccc(Cn2cccn2)o1,,inactive
COc1ccc(N2C(=O)CC(SC(C)C)C2=O)cc1 (configuration not stated),,inactive
CCOC(=O)c1c(NC(=O)c2ccc(N3CCOCC3)c([N+](=O)[O-])c2)sc(C)c1C,,inactive
Cn1c(=O)c2c(nc(NCCc3ccccc3)n2Cc2ccccc2)n(C)c1=O,,inactive
COc1ccc(/C=N/NC(=O)Nc2ccc3nsnc3c2)c(OC)c1,,inactive
C=Cn1c(C(=O)O)ccc1-c1ccc(OC)cc1,,inactive
Cc1coc2c(O)cc3c(c12)OC1(N2CCCCC2)C(=O)NCCCC31 (configuration not stated),,20 µM (active)
Cn1cc(/C=C/C(=O)N2CCCC(C(=O)c3ccc(C(F)(F)F)cc3)C2)cn1 (configuration not stated),,inactive
NC(=O)COC(=O)c1sc2cc(F)ccc2c1Cl,,inactive
CCN1CC(CN(C)Cc2nc(-c3ccc(Cl)cc3)no2)CC1=O (configuration not stated),,inactive
COc1ccccc1NC(=S)N1CCC(NC(=O)C23CC4CC(CC(C4)C2)C3)CC1,,inactive
CN1CCN(CC(=O)C23CC4CC(CC(C4)C2)C3)CC1,,20 µM (active)
CCOC(=O)CSc1nnc(-c2ccc([N+](=O)[O-])cc2)o1,,inactive
COC(=O)c1sc(=S)n(-c2ccccc2)c1N,,7.08 µM (active)
Cc1nc2ccccc2c2oc(C(=O)NCC3CCCO3)cc12 (configuration not stated),,14.1 µM (active)
O=C1/C(=C\Nc2ccccc2)CCN1c1ncccn1,,20 µM (active)

# Reference: PubChem BioAssay AID1030 (National Center for Advancing Translational Sciences (NCATS), 2008)
